Each structure is given as a SMILES string. Several values for one entry are separate records, joined by “and”; a condition that tells them apart may be missing. Equal values may be shown once. Hit rate of the full screen: of about 420,000 compounds, about 50,000 (12%) were called active. Where a call stands in place of a potency, no number is given. Another 26% or so got no clear call; they are omitted. The call rests on the fitted dose curve; in most records, active means well fitted inhibition curve with a large enough effect; inconclusive means small, poorly fitted or top-dose-only effect; inactive means flat fitted curve, though single readings scatter. This excerpt belongs to a sample that is enriched for actives.
Potency means the concentration at half of the fitted maximal effect.

The nature of this experiment: qHTS for Inhibitors of human tyrosyl-DNA phosphodiesterase 1 (TDP1): qHTS in cells in presence of CPT. Further: nearly all actives have a fitted effect of over 55% in size. The settings on record: chicken DT40 Tdp1-/-;hTDP1 cells + 20 nM CPT, ATP luminescence, 48 h; series mostly up to 46.2 µM. Summed up:
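Chicken DT40 Tdp1-/- cells stably complemented with human TDP1 were seeded at 400 cells/well in medium containing 20 nM camptothecin, exposed to pin-transferred compounds, and grown at 37 °C for at least 48 hr. Viability was read as ATP luminescence.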
(Quantitative high-throughput screening tests each substance at several concentrations.)
Regarding `O=C(NCc1ccccn1)C1CCN(S(=O)(=O)c2ccc(Br)cc2)CC1`, the Potency result was “inactive”. Next, `Cc1onc(-c2c(F)cccc2Cl)c1C(=O)N(C)CC(=O)Nc1cccc(F)c1`: “inactive”; `CC(C)CC1(C)NC(=O)N(CC(=O)Nc2ccc3c(c2)OCCO3)C1=O` (stereo not given): “inactive”.

On to `COc1ccc(CCNC(=O)CCCCn2c(=O)c3ccccc3n(Cc3ccccc3C)c2=O)cc1OC`, for which the Potency is 20.6 µM (active). Turning to `Cc1cccc(NC(=O)c2nnn(-c3cccc(C(F)(F)F)c3)c2N)c1`, the Potency result was “inactive”. Next, `O=C1C(=O)N(CCN2CCOCC2)C(c2cccc(Cl)c2)/C1=C(/O)c1ccc2c(c1)OCO2` (stereo not given): “inactive”; `CN(C)c1ccc(/C=c2\[nH]c(=O)/c(=C/c3ccc(N(C)C)cc3)[nH]c2=O)cc1`: “inactive”; `CC(=O)c1c(-c2ccccc2)c2ccccc2[nH]c1=O`: “inactive”. Next, `CCOC(=O)c1c(NC(=O)/C(C#N)=C/c2ccccc2)sc2c1CCC2`: “inactive”; `CCN(CC)S(=O)(=O)c1ccc2[nH]cc(C(=O)NCCc3ccccc3)c(=O)c2c1`: 14.6 µM (active) and 23.1 µM (active).

For the molecule `COc1cccc(C(=O)Nc2ccc(N3CCCC3)cc2)c1`, the Potency was 9.2 µM (active). Consider `CC1=C(C(N)=O)C(c2ccc(F)cc2)n2nc(CCCO)nc2N1` (stereo not given), for which the Potency entry is “inactive”. Turning to `Cc1ccc(NS(=O)(=O)c2ccc3c(c2)NC(=O)CO3)cc1`, the Potency result is “inactive”. The value for `Cc1nnsc1C(=O)N/N=C/c1ccccc1Cl` was “inactive”; that for `O=C1c2ccccc2C(=O)c2c1cccc2N1CCN(C/C=C/c2ccccc2)CC1` was “inactive”. Next, `COc1ccc(-n2c(Cc3cccn3C)nnc2SCC(=O)Nc2cc(C)cc(C)c2)cc1`: “inactive”; `COc1ccc(C(=O)CN(C(=O)c2ccc(Cl)cc2)N2C(=O)c3ccccc3C2=O)cc1`: “inactive”; `CCOc1ccc(OCC)c(-c2c(=O)n(OCc3ccc(Cl)cc3)c3ccccc3[n+]2[O-])c1`: 7.31 µM (active). Turning to `CC1(C(=O)NCC2CCOCC2)Cc2c(-c3cccc(C(N)=O)c3)ccnc2O1` (stereo not given), the Potency is 25.9 µM (active). Consider `Cc1cccc(NS(=O)(=O)c2ccc(C)c(C(=O)NCc3cccnc3)c2)c1`, for which the Potency entry was “inactive”. The value for `O=C(c1ccc(Cl)cc1)n1nc(-c2cccnc2)nc1NCc1ccc(F)cc1` was “inactive”. As for `CC(=O)N/C(=C/c1ccc(OC(F)F)cc1)C(=O)O`, the Potency entry is “inactive”. Next, `CC(C)[C@H](NC(=O)N1c2ccccc2NC(=O)[C@@H]1C(C)C)C(=O)N[C@H](C(=O)O)c1ccccc1`: “inactive”; `COc1ccc(Nc2oc(-c3ccccc3Cl)nc2C#N)cc1`: 2.91 µM (active).

`Cc1ccc(Nc2ccc(C(N)=O)cc2[N+](=O)[O-])cc1`: the Potency result was “inactive”. The value for `Cc1cc(C)cc(OCC(=O)OCC(=O)NC2CCCC2)c1` was “inactive”; that for `O/N=C(\C[n+]1ccccc1)c1ccc(Br)cc1` was “inactive”. Next, `O=C(Nc1ccc(S(=O)(=O)N2CCCCC2)cc1)C1CC(=O)N(c2ccc(F)cc2)C1` (stereo not given): “inactive”. `Cc1c(C(=O)NC(=S)NCc2cccnc2)oc2ccccc12`: the Potency entry is “inactive”. Take `CCOC(=O)c1ccc(NC(=O)c2cc(=O)[nH]c3ccccc23)cc1`: the Potency entry was “inactive”. Next, `CCc1cccc(C)c1NS(=O)(=O)c1c(C)nc2sccn2c1=O`: “inactive”; `COc1ccc(CCNC(=O)COC(=O)c2cnc(Cl)c(Cl)c2)cc1`: “inactive”; `O=C1C(=O)N(CC2COc3ccccc3O2)c2ccccc21` (stereo not given): 1.64 µM (active).

For the molecule `COC(=O)c1ccc(CN2CCC(CO)(Cc3ccc(OC)cc3)CC2)cc1`, the Potency result is “inactive”. As for `Cc1nnc(NC(=O)Cn2c(=O)sc3ccccc32)s1`, the Potency entry is “inactive”.

On to `COc1cccc(CNC(=O)c2cccnc2Sc2ccc(Cl)cc2)c1`, for which the Potency entry was “inactive”.

Regarding `CCOC(=O)C[C@H]1c2ccc(C(F)(F)F)cc2S(=O)(=O)N1c1ccccc1`, the Potency result was “inactive”. In the case of `CC(=O)N1C[C@@H](CO)[C@@H](N(C)C(=O)c2ccco2)C[C@H]1c1ccccc1`, the Potency entry is “inactive”.

With `Cc1ccc(S(=O)(=O)NCC(=O)Nc2ccc3c(c2)OCCO3)cc1`, the Potency entry is “inactive”. For the molecule `CC1CCN(c2ccc(S(=O)(=O)Nc3cc(C(=O)O)cc(C(=O)O)c3)cc2[N+](=O)[O-])CC1`, the Potency result is “inactive”.

As to `Cc1c(NC(=O)C(C)OC(=O)c2cc3c4ccccc4n(C)c3s2)c(=O)n(-c2ccccc2)n1C` (stereo not given), the Potency entry is “inactive”. Next, `Cc1cc(C)cc(OCC(=O)Nc2nc(-c3ccc(F)cc3)ns2)c1`: “inactive”; `CCCCc1ccc(NS(=O)(=O)c2cccc(C(=O)N3CCCN(C)CC3)c2)cc1`: 23.1 µM (active).

For the molecule `COc1ccc([N+](=O)[O-])cc1N(CC(=O)Nc1ccccc1C(=O)N1CCOCC1)S(C)(=O)=O`, the Potency result was “inactive”.

`COc1ccc2c(CC(=O)NNC(=O)c3ccccc3F)coc2c1`: the Potency result was “inactive”.

With `Cc1noc(C)c1NC(=O)Nc1ccc2c(c1)C(=O)N([C@H](C)CO)C[C@H](C)[C@@H](CN(C)S(=O)(=O)c1cn(C)cn1)O2`, the Potency entry was “inactive”. As for `Cc1nn(C(C)C(=O)N2CCOCC2)c(=O)c2nn(-c3ccccc3)c(C)c12` (stereo not given), the Potency result was “inactive”. Next, `O=C(Oc1ccc(F)cc1)N1CCOCC1`: “inactive”; `O=[N+]([O-])c1cc(S(=O)(=O)CCCN2CCOCC2)ccc1F`: 20.6 µM (active); `COc1ccc(CN(Cc2ccc(OC)cc2)C(=O)c2cccs2)cc1`: “inactive”. Next, `Cc1cccnc1C(NC(=O)C1CCN(Cc2ccc(Cl)c(Cl)c2)CC1)c1ccc(Cl)cc1` (stereo not given): 3.26 µM (active); `O=C(Cc1ccc([N+](=O)[O-])cc1)NCCc1ccc2c(c1)OCO2`: “inactive”. Take `N#Cc1cc([N+](=O)[O-])ccc1NC(=O)COC(=O)c1cnccn1`: the Potency result is “inactive”. Next, `COC(=O)c1cc(NC(=O)c2cccnc2)ccc1N1CCOCC1`: “inactive”; `O=C(c1cc2cc(F)ccc2[nH]1)N1CCN(c2ccc(F)cc2)CC1`: “inactive”.

On to `N#C/C=C/N1CCN(Cc2ccc3c(c2)OCO3)CC1`, for which the Potency result is “inactive”.

In the case of `Fc1ccccc1CNC(=S)Nc1ccc(Cl)cc1`, the Potency was 20.6 µM (active).

Turning to `CS(=O)(=O)n1nc(-c2ccccc2)nc1NCc1ccco1`, the Potency result was “inactive”. The value for `COC(=O)c1ccc(N2CCOCC2)c(NC(=O)c2ccc(Br)o2)c1` was “inactive”; that for `CS(=O)(=O)c1ccc(Cl)c(NC(=O)COC(=O)c2cccc(S(=O)(=O)N3CCCC3)c2)c1` was “inactive”.

As for `CC1(C)NC(=O)N(CC(=O)Nc2ccc(-c3ccccc3)cc2)C1=O`, the Potency entry was “inactive”. For the molecule `C[C@H](NC(=O)CC[C@H]1O[C@@H](n2ccc(=O)[nH]c2=O)[C@H](O)[C@@H]1O)c1cccc2ccccc12`, the Potency entry is “inactive”. For the molecule `COC(=O)Cn1nc(-c2ccccc2)c2cc(Cl)ccc21`, the Potency entry is “inactive”. The value for `COc1ccc(N2CCN(C(=O)C3CCN(S(=O)(=O)c4ccc(C)cc4)CC3)CC2)cc1` was “inactive”.

As to `CCCNC(=O)C1(C)CCN(C(=O)c2ccc(F)cc2Cl)C1` (stereo not given), the Potency entry is “inactive”.

(Values after PubChem BioAssay AID686979 (National Center for Advancing Translational Sciences (NCATS), 2013).)
